# Shown are actives, neighbours in structure and some others; about 11% of the full set was active somewhere.
# AMA1-RON2 inh: qHTS for Inhibitors of AMA1-RON; Towards Development of Antimalarial Drug Lead: Primary Screen; AlphaScreen AMA1-biotinylated RON2 peptide binding; 360,000 tested, 0.2% active; Potency, µM (titrated, usually from 58.2 µM), without a hit: top-dose activity change, negative = inhibition, usual class: inhibitors; AID 720542, 2013;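 further: 0% = vehicle wells and -100% = peptide control; nearly all actives have a fitted effect of over 45% in size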
#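 AMA1 (3D7) with his tag at 25 nM final met compounds first, then biotinylated RON2 peptide at 25 nM; detection used donor plus acceptor beads, 10 µg/mL apiece, read by AlphaScreen after 30 min at room temperature.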
# Pf growth 96h: Primary qHTS for delayed death inhibitors of the malarial parasite plastid, 96 hour incubation; Potency, µM (highest dose often 28.7 µM), inactives show at the highest dose activity change, negative = inhibition, most hits filed as inhibitors; P. falciparum luciferase reporter growth, 96 h; 320,000 tested, 6.9% active
#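 Infected RBCs, 2% Hct / 0.05% parasitemia final; luciferase-reporter P. falciparum; cpd 96 h, 37 C, 5% CO2; luciferase detection reagent; luminescence.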
# Pf growth 48h: Primary qHTS for delayed death inhibitors of the malarial parasite plastid, 48 hour incubation; P. falciparum luciferase growth in erythrocytes, 48 h; Potency, µM (series often up to 28.7 µM), without a hit: at the top dose activity change, negative = inhibition, usual class: inhibitors; 310,000 tested, 5.9% active
#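 In quantitative HTS format, infected erythrocytes bearing luciferase-reporter parasites were treated for a single generation at 37 C. Luminescence after adding detection reagent served as the growth measure.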
# HCV inh: qHTS Assay for Inhibitors of Hepatitis C Virus (HCV) | Huh7.5.1 HCVcc-Cre infection, luciferase reporter, 44 h | Potency, µM (top dose mostly 41.8 µM), for the others: at the top dose activity change, negative = inhibition, actives largely listed as inhibitors | 340,000 tested, 3.4% active
#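 Cells seeded at 1,000/well and cultured 4 h, then compounds added followed by HCVcc-Cre virus (~0.5 moi). After 44 h further culture, luciferase substrate was added, plates held 15 min at room temperature, and luminescence read for 15 sec.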
# Active calls of the source: *; i = inactive; ? = inconclusive; . = no result given; [ ] = another dose, or the depositor's remark. The call rests on the fitted dose curve; in most records, active means well fitted curve in the direction sought with a large enough effect; inconclusive means small, poorly fitted or top-dose-only effect, or another doubt; inactive means no such curve, though single readings can be large; an effect the other way counts as inactive or inconclusive. Unless noted, on the % scale 0 is the no-effect control and ±100 the full control effect; potency means the concentration at half of the fitted maximal effect.
SMILES,AMA1-RON2 inh,Pf growth 96h,Pf growth 48h,HCV inh
CC(C)NC(=O)Nc1cccc2c1O[C@H](CN(C)C(=O)NC1CCCCC1)[C@H](C)CN([C@H](C)CO)C2=O,0.0%,.,.,-5.1%
O=C(NCCCN1CCCC1=O)c1cccc(S(=O)(=O)Nc2ccc(Br)cc2)c1,5.0%,?,?,0.9%
COc1cccc(CNC(=O)CN(c2ccc(C(C)C)cc2)S(=O)(=O)c2c(C)noc2C)c1,15.2%,30.0%,-27.6%,?
C=CCn1c(SCc2c(C)noc2C)nc2sc3c(c2c1=O)CCCCC3,-10.3%,.,1.85µM*,?
Cc1c(C(=O)NCc2ccco2)oc2c(F)cccc12,-1.5%,-15.7%,?,-9.9%
CCOC(=O)c1c(-c2ccc(OC)cc2)oc2ccc(OC(=O)N(C)C)cc12,-26.5%,?,?,0.316µM*
COc1ccc(-c2noc(CCC(=O)N3CCN(c4ccc(C(F)(F)F)cc4)CC3)n2)cc1,0.0%,.,.,-73.9%
O=C(NCCC1=CCCCC1)c1ccc(Cl)c(S(=O)(=O)N2CCCCC2)c1,24.7%,5.86µM*,9.28µM*,?
COC(=O)c1cn(NC(=O)c2ccncc2)c(=O)c2ccccc12,1.8%,5.86µM*,11.1%,16.1%
FC(F)Sc1ccc(NC(=S)NCC2CCCCC2)cc1,57.0%,-104.9%,.,31.6µM*
O=C1c2ccccc2C(=O)C1c1ccc(O)cc1,15.3%,?,29.7%,?
CC(C)c1oc(=O)cc2c1[C@@H](O)[C@H]1OC(=O)[C@@]3(C)C[C@@H](O)[C@@H](O)[C@@]2(C)C13 (stereo not given in full),0.8%,1.04µM*,1.47µM*,?
Cc1ccc(NS(=O)(=O)c2ccc(C)c(C(=O)NCC(c3ccccc3)N(C)C)c2)cc1 (stereo not given),-7.6%,-20.3%,?,?
CCN(CC)S(=O)(=O)c1ccc(N2CCCCC2)c(NC(=O)C2=COCCO2)c1,-8.5%,1.47µM*,1.85µM*,?
CSc1nc(N2CCOCC2)c2ccccc2n1,-11.6%,-12.8%,?,10µM*
CCCCNC(=S)N(C)/N=C/c1c(F)cccc1F,37.8%,-2.3%,-6.0%,?
COC(=O)C1=C(C)NC(=O)NC1c1cccc(OC)c1OCc1ccccc1 (stereo not given),3.4%,10.3%,6.2%,9.2%
C#CCOCCOCCOCCNc1nc(N2CCN(C(=O)CCCCCCCCCCNC(=O)Cn3cc(CCCCCN)nn3)CC2)nc(N2CCN(C(=O)CCCCCCCCCCNC(=O)[C@H]([C@@H](C)CC)n3cc(CCCCCN)nn3)CC2)n1,?,?,10.4µM*,?
COc1ccc(Br)cc1[C@H]1[C@@H]2C=CCC[C@@]2(C)C(=O)N1Cc1ccccc1,-0.5%,11.7µM*,?,-12.2%
O=CN1CCN(C(=O)c2ccc(-c3nc4ccccc4s3)s2)CC1,6.0%,231.1%,i,?
Cc1ccc(-c2cn(-c3ccc(OC(F)F)cc3)c3[n+]2CCCCC3)cc1,-2.4%,?,1.31µM*,-6.2%
CCC(C)OC(=O)C[N+](C)(C)CCOC1CC2CCC1(C)C2(C)C (stereo not given),-11.5%,36.2%,0.928µM*,-9.3%
CC(C)Nc1cc(N2CCCC2)ccc1[N+](=O)[O-],-9.1%,?,?,?
OC(CNc1ccccc1)Cn1ccc2ccccc21 (stereo not given),-15.2%,-7.0%,-17.2%,8.4%
CC(C)(C)c1ccc(C(=O)NCCC(=O)Nc2cc(Cl)ccc2N2CCOCC2)cc1,-0.8%,?,13.1µM*,11.2µM*
SMILES,AMA1-RON2 inh,Pf growth 96h,Pf growth 48h,HCV inh
COC(=O)C1=C(c2ccc(OCc3ccccc3)cc2)C[C@@H]2CC[C@H]1N2C(=O)NCc1cccc(OC)c1,-5.8%,?,3.7µM*,6.31µM*
Cn1c(Sc2ccc(Cl)cc2)c(C=O)c2ccccc21,13.8%,?,11.7µM*,10µM*
CCOP(=O)(OCC)c1nc(Cc2ccccc2)oc1NCc1ccccc1,-8.3%,10.4µM*,9.28µM*,-9.7%
COc1cc(/C=N\NC(=O)c2ccc(-c3ccccc3)cc2)cc(OC)c1O,57.6%,10.5%,9.28µM*,?
CCCC(=O)O[C@]1(C(=O)CO)CCC2[C@@H]3CCC4=CC(=O)CC[C@]4(C)C3C(O)C[C@]21C (stereo not given in full),.,?,-10.0%,.
COc1ccccc1-c1noc(CCC(=O)NC2CCCC2)n1,7.0%,2.62µM*,-1.5%,-6.3%
Cc1ccc(Cn2c(SCC(N)=O)nc3c2c(=O)n(C)c(=O)n3C)cc1,3.2%,.,2.0%,11.2µM*
CCCCNC(=O)c1nn2c(C(F)(F)F)cc(-c3ccc(OC)cc3)nc2c1Br,2.8%,?,4.9%,?
CC1CN(c2ccc([N+](=O)[O-])c(NCCOc3ccc(Cl)cc3)c2)CC(C)N1 (stereo not given),-27.8%,223.2%,?,8.91µM*
Cn1c(CCN2CCCC2)nc2cc(NC(=O)COc3ccc(Cl)cc3)ccc21,24.5%,.,.,.
CC1(C)CC(N2CCCC2)=CC(=[N+]2CCCCC2)C1,-2.7%,?,0.828µM*,-25.8%
CC(=O)Oc1ccc(C(=O)Nc2cc(NC(=O)c3ccc(OC(C)=O)cc3)cc(C(=O)NC(C)(C)C)c2)cc1,10.0%,2.62µM*,?,6.3%
O=C(C1CCN(S(=O)(=O)c2cnc[nH]2)CC1)N1CCN(c2ccc([N+](=O)[O-])cc2)CC1,-4.8%,16.5%,10.3%,17.8%
Cc1ccc(S(=O)(=O)N2CCCN(C(C)c3nc4ccccc4c(=O)[nH]3)CC2)cc1 (stereo not given),10.4%,13.1µM*,?,-11.4%
CCc1nc2ccc(C(=O)NCCCN3CCN(c4ccccc4F)CC3)cc2nc1CC,-0.8%,?,?,4.47µM*
O=C(Nc1cc(S(=O)(=O)Nc2ccccc2Cl)ccc1O)c1sc2cc(Cl)ccc2c1Cl,4.9%,-5.3%,4.2%,-2.7%
Cc1cc(=O)[nH]c(SCC(=O)NC2CCCCCC2)n1,4.5%,.,.,32.5%
Cn1ccc(C(=O)NC(=S)N2CCSCC2)n1,39.5%,32.5%,-14.3%,6.4%
O=C(C1CC1)N1N=C(c2ccc(F)cc2)CC1(O)C(F)(F)F (stereo not given),-4.1%,11.7µM*,13.5%,-13.7%
CC1(C)COC(Cc2ccccc2)=N1,-1.1%,.,.,.
CCCN(CC(=O)Nc1ccc(F)c(F)c1F)C(=O)CCc1nc2ccccc2c(=O)[nH]1,?,?,?,0.0%
CCOC(=O)Nc1sc2c(c1C(N)=O)CCC(C)C2 (stereo not given),-5.0%,-28.1%,43.2%,-12.4%
C/C(=N\Nc1nc2ccccc2[nH]1)c1cc2ccccc2o1,0.9%,?,0.0%,?
O=C(/C(=C(\[O-])c1ccccc1)[n+]1ccc2ccccc2c1)c1ccccc1,10.0%,13.1µM*,?,0.5%
Cc1ccc(-c2csc(N3CCC(NS(=O)(=O)c4ccc5c(c4)OCCO5)CC3)n2)cc1,-24.8%,9.28µM*,?,10µM*

# Screening data: PubChem, National Center for Advancing Translational Sciences (NCATS)
